# From the supplement of paper PMC10338343
# ± gives the standard deviation.
# Assays:
# [1] = test system: MILI (PIWIL2) piRISC loaded with piRNA #1 (26 nt); assay: pre-steady-state target cleavage rate (min^-1); guide: piRNA #1 5'p-UGAGGUAGUAGGUUGUAUAGUAUCCA; higher = faster piRNA-guided slicing of the target; settings: auxiliary factor: 500 nM mouse GTSF1
# Summary of the method: (§1)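 In Cleave-'n-Seq, a transcribed, DNA-blocked target RNA library (0.1 nM) was combined with 1 nM active affinity-purified piRISC bearing one synthetic guide, with or without 500 nM GTSF1 partner protein. Reactions ran in HEPES–potassium acetate buffer at 33 °C for 0–8 or 0–960 min. Uncleaved targets were sequenced and normalised to depth and to weakly complementary targets, three trials were pooled, and k3 was capped at 0.0001 min^-1. The pre-steady-state cleavage rate was obtained by fitting a burst-and-steady-state model.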
# [2] = test system: EfPiwi piRISC loaded with piRNA #1 (26 nt); assay: pre-steady-state target cleavage rate (min^-1); auxiliary factor: 500 nM Ephydatia muelleri Gtsf1; guide: piRNA #1 5'p-UGAGGUAGUAGGUUGUAUAGUAUCCA; MIWI and MILI are mouse PIWI proteins and EfPiwi is from a freshwater sponge; tags in brackets are library labels; higher = faster piRNA-guided slicing of the target
# Summary of the method: as §1
Sequence,pre-steady-state target cleavage rate [1],pre-steady-state target cleavage rate [2]
GGAGUGGAUACUAUACUACCUACUACCUGA,0.104 ± 0.013,0.00352 ± 0.0018
GGAGACCAUACUAUAACAACCUACUACCUCA,0.133 ± 0.012,0.00662 ± 0.0038
GGAGAGGAUACUUAUCAACCUACUACCUCA,0.135 ± 0.0097,0.00553 ± 0.0043
GGAGUGGAUACAAUACAAGCUACUACCUCA,0.213 ± 0.015,0.00566 ± 0.0028
GGAGAGGAUACUAUACUACCAACUACCUCA,0.00796 ± 0.0017,0.00357 ± 0.0021
GGAGUGGAUACUAUACAACCUACUACCAUCA,0.0921 ± 0.013,0.00588 ± 0.0026
GGAGACGAUACUAUACAACCUACUCACCUCA,0.122 ± 0.019,0.00418 ± 0.0019
GGAGUGGAUACUAUACAACCAACAACCUCA,0.00386 ± 0.0015,0.00217 ± 0.0016
GGAGACCAUAUAUACAACCUACUACCUCA,0.05 ± 0.0081,0.00541 ± 0.0043
GGAGACCUAUCUAUGACAACCUACUACCUCA,0.0545 ± 0.0096,0.00594 ± 0.0037
GGAGACCUUACUAUAGAACCUACUACCUCA,0.125 ± 0.015,0.00324 ± 0.0026
GGAGAGGAUACUAAACAUCCUACUACCUCA,0.276 ± 0.022,0.00524 ± 0.0024
GGAGACCAUACUAUACAAGCUACUUCCUCA,0.193 ± 0.016,0.00551 ± 0.0027
GGAGACCAAACUAUACAACCUACUAGCUCA,0.0778 ± 0.029,0.00453 ± 0.0034
GGAGACGUUACUAUACAACGUACUACCUCA,0.0206 ± 0.0027,0.00362 ± 0.0014
GGAGACCUAACUAUACAACCUACCACCUCA,0.0488 ± 0.014,0.00588 ± 0.0042
GGAGACCUUACUAAUACAACCUACUACCUCA,0.0928 ± 0.01,0.074 ± 0.027
GGAGAGGAAACUAUACAUCCUACUACCUCA,0.302 ± 0.029,0.00711 ± 0.0026
GGAGACGAUACUAUUCAACGUACUACCUCA,0.0257 ± 0.0034,0.00355 ± 0.0011
GGAGACGAUACUAUACAACCUACUACCUGCA,0.203 ± 0.021,0.00933 ± 0.0034

Sequence,pre-steady-state target cleavage rate [1],pre-steady-state target cleavage rate [2]
GGAGUGGAUACUACACAACCUACUACCUCA,0.175 ± 0.011,0.082 ± 0.029
GGAGAGGAUACUAUUCAACCUACUACCACA,0.169 ± 0.017,0.00331 ± 0.0019
GGAGUGGAUACUAUACAACGUAGUACCUCA,0.0167 ± 0.0028,0.00292 ± 0.0011
GGAGACCAUUCUAUACAACCUACUACCUCA,0.136 ± 0.013,0.0597 ± 0.02
GGAGUGGAUACUAAACAACCUACUACCUCA,0.168 ± 0.0092,0.00791 ± 0.0037
GGAGACCAUACAAAACAACCUACUACCUCA,0.0496 ± 0.014,0.00423 ± 0.0037
GGAGAGGAUACGUAUACAACCUACUACCUCA,0.0772 ± 0.011,0.0803 ± 0.032
GGAGACCUAUGUGAUACAACCUACUACCUCA,0.0354 ± 0.0073,0.0129 ± 0.0064
GGAGUGGAUACUAUACAACCUACUACCGCA,0.0694 ± 0.0095,0.00573 ± 0.002
GGAGUGGAUACUAUACAACCUACGACCUCA,0.0834 ± 0.0092,0.00416 ± 0.0017
GGAGACGAAACUUUACAACCUACUACCUCA,0.213 ± 0.03,0.0147 ± 0.0064
GGAGAGGAUACUAUACAACCUUCUACCUCA,0.0114 ± 0.0024,0.00778 ± 0.0039
GGAGAGGAUACUAUACAAACUACUACCUCA,0.134 ± 0.013,0.00673 ± 0.0029
GGAGACCUUACUAUACAAGCUACUAGCUCA,0.0972 ± 0.02,0.00451 ± 0.0043
GGAGACCAUACUAUACAACGUAGUACCUCA,0.0119 ± 0.0033,0.00264 ± 0.0023
GGAGACGAUACUAUACAACCUACUACGCUCA,0.19 ± 0.02,0.00415 ± 0.0014
GGAGAGGAAAGUAUACAACCUACUACCUCA,0.0417 ± 0.0061,0.00774 ± 0.0044
GGAGAGGAUACUAUACAGCCUACUACCUCA,0.132 ± 0.013,0.105 ± 0.04
GGAGAGGAUACUAUACAACCUACUACUUCA,0.153 ± 0.015,0.121 ± 0.05
GGAGUGGAUUCUAUACAACGUACUACCUCA,0.0287 ± 0.0031,0.00313 ± 0.0019

Sequence,pre-steady-state target cleavage rate [1],pre-steady-state target cleavage rate [2]
GGAGACGAUACAAUACAACCAACUACCUCA,0.0105 ± 0.0027,0.0037 ± 0.0029
GGAGACCUUACUAUACAUCCUAGUACCUCA,0.0856 ± 0.018,0.00256 ± 0.0016
GGAGUGGAUACUAUACAACCUACUACCUCA [g2:g26:cont:t1A],0.2 ± 0.011,0.176 ± 0.056
GGAGAGGAUACUAUUCAACCUACUACCUGA,0.0595 ± 0.0098,0.00319 ± 0.0018
GGAGCGGAUACUAUACAACCUACUACCUCA,0.203 ± 0.013,0.141 ± 0.048
GGAGAGGAUACUUUACAAGCUACUACCUCA,0.149 ± 0.014,0.00384 ± 0.0021
GGAGACCAUACUAUACAAGGUACUACCUCA,0.0713 ± 0.0087,0.00335 ± 0.0029
GGAGAGGUUACUAUACAACCUACUUCCUCA,0.00348 ± 0.0029,0.0033 ± 0.002
GGAGACGAUACUAUACUACCAACUACCUCA,0.00729 ± 0.0029,0.0038 ± 0.0023
GGAGACCAUACUAUACAACUACUACCUCA,0.0423 ± 0.0075,0.00486 ± 0.0035
GGAGACCUUACUAUACAACCUACUACCUCA [g2:g22:cont:t1A],0.165 ± 0.018,0.0238 ± 0.0084
GGAGACGAUACUAUACAACCAACUACCACA,0.00835 ± 0.0032,0.00406 ± 0.003
GGAGACGAUACUAUACAAGCUAGUACCUCA,0.105 ± 0.028,0.00387 ± 0.002
GGAGACCAUACUAUACAACCUACUACCGUCA,0.141 ± 0.023,0.00677 ± 0.0025
GGAGACCAUUCUAUACAUCCUACUACCUCA,0.235 ± 0.019,0.00435 ± 0.0029
GGAGACGAAACUAUACUACCUACUACCUCA,0.132 ± 0.02,0.00498 ± 0.0023
GGAGACGAUACUAGUACAACCUACUACCUCA,0.153 ± 0.013,0.0047 ± 0.0025
GGAGAGGAUACUAUACAACCUACUACCUUA,0.19 ± 0.018,0.204 ± 0.073
GGAGACCUAACUAUACAACCUACUUCCUGA,0.0081 ± 0.0069,0.00376 ± 0.0037
GGAGACCUUACUAUACAACCUACUACCUACA,0.109 ± 0.017,0.00473 ± 0.0031
